Laboratory results reported in PubChem BioAssay (NCATS).
Results filed as inconclusive are left out. Entries that show only a call come without a potency. Active and inactive are the calls of the source. Calls come from the whole dose curve; as a rule, active = well fitted cell-killing curve with a large enough effect; inconclusive = small, poorly fitted or top-dose-only effect, or effect the other way; inactive = flat fitted curve, though single readings scatter.
Potency is the fitted concentration of half-maximal effect.

What follows are compounds tested on Tov-21-G (assay: Primary qHTS to identify gynecologic anti-cancer compounds using libraries of approved drugs and bioactive compounds (AID 1345084; note: nearly all actives have a fitted effect of over 55% in size)). Conditions: Gynecologic cancer cell panel viability, ATPlite luminescence, 48 h; series mostly up to 57.5 µM.
Method in brief: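 Cytotoxicity screen measuring ATP content by luciferase luminescence. Each compound is applied at five concentrations for 48 h at 37 C with 5% CO2.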
For `Cc1ncc(NC(=O)c2ccc(CN3CCN(C)CC3)c(C(F)(F)F)c2)cc1Nc1nccc(-c2cccnc2)n1`, the Potency was “inactive”. With `CC(O)CCc1ccc(O[C@@H]2O[C@H](CO)[C@@H](O)[C@H](O)[C@H]2O)cc1` (some centres undefined) the Potency was “inactive”. For `O=C(/C=C/c1ccc(O)c(O)c1)O[C@H]1[C@H](OC2CCCCC2O)O[C@H](CO)[C@@H](O)[C@@H]1O` (some centres undefined), the Potency was “inactive”. For `Fc1ccccc1-c1nc2ccn(Cc3ccc(-c4ccc(C(F)(F)F)cc4C(F)(F)F)nn3)cc-2n1`, the Potency was “inactive”. `C=C1C2(C)CC3C4(C)OC(C5OC56C4=CC(=O)OC6(C)C)C3(C)C13C(=O)OC(C)C3(O)C2=O` (centres undefined) was tested, and the Potency was “inactive”. With `COc1cc(/C=C/CO[C@@H]2O[C@H](CO)[C@@H](O)[C@H](O)[C@H]2O)cc(OC)c1O[C@@H]1O[C@H](CO)[C@@H](O)[C@H](O)[C@H]1O` the Potency was “inactive”. `Cc1onc(-c2ccccc2Cl)c1C(=O)N(C)c1ccc(Cl)cc1` was tested, and the Potency was “inactive”. With `C/C=C(\C)C(=O)OC1C(C)C2(O)C3C=C(C)C(=O)C3CC(CO)=CC2C2C(C)(C)C12OC(C)=O` (centres undefined) the Potency was “inactive”. For `COc1cc(Cc2cnc(N)nc2N)c(C(C)C)cc1OC`, the Potency was “inactive”. With `CC1=C2CC(C)(C)CC2C(O)C2=C(C1)C(=O)OC2O` (centres undefined) the Potency was “inactive”. In the case of `C[C@@H]1C[C@@H](O)[C@@]23CO[C@]2(CO)C[C@@H](O)CC3[C@@]12CC(c1ccoc1)OC2=O` (some centres undefined), the Potency is reported as “inactive”. `CC(C)C1(O)NC(=O)C(CC2(O)c3ccccc3N3C(=O)C(C)(C)NC32)n2c1nc1ccccc1c2=O` (centres undefined) was tested, and the Potency was “inactive”. For `COc1ccc(-c2ccn(CC[C@](C)(C(=O)NO)S(C)(=O)=O)c(=O)c2)c(F)c1`, the Potency was 25.1 µM (active). With `O=C(NC/C=C/CN1CCN(c2cccc(Cl)c2Cl)CC1)c1ccc(-c2ccccn2)cc1` the Potency was “inactive”. For `C=C1CCc2occ(C)c2[C@H]2[C@H]1[C@@]13O[C@@]1(C[C@@H](C)[C@H]3OC(C)=O)[C@H]1O[C@@]21C`, the Potency was “inactive”. `COc1ccc2c(c1)N1C(=O)C[C@@]34C=CC[N@+]5([O-])CC[C@H]2[C@H](CC3)[C@@]145` was tested, and the Potency was “inactive”. For `CC(=O)OC1CC2(C)C(CCC(C)C23Cc2c(O)cc4c(c2O3)CNC4=O)C(C)(C)C1O` (centres undefined), the Potency was “inactive”. For `O=C(O)CCc1cc2ccoc2cc1O[C@@H]1O[C@H](CO)[C@@H](O)[C@H](O)[C@H]1O`, the Potency was “inactive”. For `COc1ccc(CCC(=O)c2c(O)cc(O[C@@H]3O[C@H](CO)[C@@H](O)[C@H](O)[C@H]3O[C@@H]3O[C@@H](C)[C@H](O)[C@@H](O)[C@H]3O)cc2O)cc1O`, the Potency was “inactive”. In the case of `C=C1C(OC(C)=O)CCC2(C)CCC(C(C)(C)O)CC12` (centres undefined), the Potency is reported as “inactive”. With `Cn1nccc1-c1ccccc1Oc1ccc(S(=O)(=O)Nc2nccs2)cc1C#N` the Potency was “inactive”. With `O=C(CCCCC1CCCCC1)N1CCC(c2cnc[nH]2)CC1` the Potency was “inactive”. `CC(=O)O[C@@H](C[C@@H]1C=C(C)C(=O)O1)[C@H](C)[C@H]1CCC2[C@@]3(C)CC[C@H](O[C@@H]4O[C@H](CO)[C@@H](O)[C@H](O)[C@H]4O[C@@H]4O[C@@H](C)[C@H](O)[C@@H](O)[C@H]4O)C(C)(C)C3CC[C@@]2(C)[C@@]12COC(=O)C2` (some centres undefined) was tested, and the activity change, negative = cytotoxicity was 2.35% [at 11.6 µM] (inactive). `C[C@@H]1C(=O)O[C@H](C)[C@H]1C[C@@H](O)[C@](C)(O)[C@H]1CC[C@@]2(O)C3=CC(=O)[C@@H]4C[C@@H](O)[C@@H](O)C[C@]4(C)C3CC[C@]12C` (some centres undefined) was tested, and the Potency was “inactive”. In the case of `CC1(CO)CC(O)C2(C)CCC3(C)C(=CCC4C5(C=O)CCC(OC6OC(C(=O)O)C(O)C(O)C6OC6OC(C(=O)O)C(O)C(O)C6O)C(C)(C)C5CCC43C)C2C1` (centres undefined), the activity change, negative = cytotoxicity is reported as 10.3% [at 11.6 µM] (inactive). `C[C@@H]1O[C@@H](O[C@H]2[C@H](O[C@H]3[C@H](O[C@H]4CC[C@@]5(C)C(CC[C@]6(C)C5CC=C5[C@@H]7CC(C)(C)CC(=O)[C@]7(C)CC[C@]56C)[C@@]4(C)CO)O[C@H](C(=O)O)[C@@H](O)[C@@H]3O)O[C@H](CO)[C@H](O)[C@@H]2O)[C@H](O)[C@H](O)[C@H]1O` (some centres undefined) was tested, and the activity change, negative = cytotoxicity was 5.22% [at 11.6 µM] (inactive). `CC1(C)CC[C@]2(C(=O)O)CC[C@]3(C)C(=CCC4[C@@]5(C)CC[C@H](O)C(C)(C)C5CC[C@]43C)C2C1` (some centres undefined) was tested, and the Potency was “inactive”. With `COc1cc(C(CO)C(OC2OC(CO)C(O)C(O)C2O)c2ccc(O)c(OC)c2)ccc1O` (centres undefined) the Potency was “inactive”. `COc1ccc2c(c1)C=C1Cn3c-2c(C2CCCCC2)c2ccc(cc23)C(=O)NS(=O)(=O)N(C)CCOCCN(C)C1=O` was tested, and the Potency was “inactive”.
